From PubChem BioAssay
Activity calls are given as the source filed them. Unless noted, the rule behind the calls is not given here.

How the values were obtained:
[1] = HepG2 liver cancer cell viability effects, profiling panel, resazurin fluorescence, 24 h, PK04 Diversity Set (AID 1172); conditions: higher = more signal; note: test concentration not given here
[2] = basal S. cerevisiae growth modulation, no modifier, primary screen, OD600, strain BY4716, 24 h, basal condition (AID 1173); conditions: OD600, 24 h, higher = more signal, called active from +8 up or from −8 down
[3] = MM1S myeloma cell viability, profiling panel, resazurin fluorescence, basal, 24 h, PK04 Diversity Set (AID 1174); conditions: higher = more signal, called active from +8 up or from −8 down;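 note: MM1S multiple myeloma cell line; test concentration not given here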
[4] = biological target: Dihydroorotate dehydrogenase (quinone), mitochondrial (Plasmodium falciparum (isolate 3D7)) (UniProt Q08210); assay: PfDHODH enzyme inhibitors, primary screen, biochemical, C-terminal His tag, absorbance 600 nm (AID 1175); conditions: DCIP absorbance 600 nm, higher = more signal, called active from +8 up or from −8 down;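 note: recombinant parasite enzyme with a five histidine tag at its C terminus; test concentration not given here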
Sequence of Dihydroorotate dehydrogenase (quinone), mitochondrial (Plasmodium falciparum (isolate 3D7)) (Q08210 whole entry, looked up): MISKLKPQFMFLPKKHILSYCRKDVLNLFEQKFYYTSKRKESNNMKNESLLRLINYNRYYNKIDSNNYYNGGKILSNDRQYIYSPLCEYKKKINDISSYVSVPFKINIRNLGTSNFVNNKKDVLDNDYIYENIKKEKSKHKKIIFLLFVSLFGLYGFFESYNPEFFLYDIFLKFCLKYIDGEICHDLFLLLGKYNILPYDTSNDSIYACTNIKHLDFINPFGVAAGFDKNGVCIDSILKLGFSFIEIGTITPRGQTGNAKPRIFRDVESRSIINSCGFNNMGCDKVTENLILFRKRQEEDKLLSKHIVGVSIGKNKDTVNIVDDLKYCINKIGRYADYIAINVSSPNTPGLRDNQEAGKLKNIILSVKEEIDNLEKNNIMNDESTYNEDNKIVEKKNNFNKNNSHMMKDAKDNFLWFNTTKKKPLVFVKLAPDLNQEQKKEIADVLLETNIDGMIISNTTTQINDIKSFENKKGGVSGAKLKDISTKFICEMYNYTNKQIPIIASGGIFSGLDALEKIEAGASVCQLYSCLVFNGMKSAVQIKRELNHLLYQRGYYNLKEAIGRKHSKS

[5] = P. aeruginosa biofilm formation inhibitors, primary screen, strain PAO1, LB-PBS medium, absorbance 600 nm (AID 1176); note: test concentration not given here; conditions: P. aeruginosa PAO1 growth/biofilm, A600, 12 h; higher = more signal
[6] = S. cerevisiae RM11-1a growth modifiers, primary screen, strain RM11-1a, OD600, basal, 24 h (AID 1177); conditions: OD600, 24 h, higher = more signal, called active from +8 up or from −8 down;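 note: cultures grown under basal conditions with no added stressor; test concentration not given here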
[7] = E. coli acrAB mutant growth effects, primary screen, E. coli filamentation inducers, strain DRC39, OD650, 24 h (AID 1178); conditions: higher = more signal, called active from +8 up or from −8 down;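 note: growth measured as culture turbidity by optical density at 650 nm; test concentration not given here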
[8] = E. coli acrAB mutant growth effects, primary screen, E. coli filamentation inducers, strain DRC39, OD650, 48 h (AID 1179);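 note: screen aims at cell division blockers that make cells filament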; conditions: E. coli DRC39 delta-acrAB growth, higher = more signal, called active from +8 up or from −8 down
[9] = RPMI8226 myeloma cell viability, profiling panel, resazurin fluorescence, basal, 24 h, PK04 Diversity Set (AID 1180); conditions: higher = more signal;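 note: RPMI8826 multiple myeloma cell line at 5000 cells per well; test concentration not given here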
[10] = biological target: E3 ubiquitin-protein ligase XIAP (Homo sapiens) (UniProt P98170); assay: XIAP binders, primary screen, biophysical, small-molecule microarray, fluorescence 635 nm (AID 1181); conditions: small-molecule microarray binding, higher = more signal;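 note: score merges 667 nm emission and signal to noise over triplicate slides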
Sequence of E3 ubiquitin-protein ligase XIAP (Homo sapiens) (P98170 whole entry, looked up): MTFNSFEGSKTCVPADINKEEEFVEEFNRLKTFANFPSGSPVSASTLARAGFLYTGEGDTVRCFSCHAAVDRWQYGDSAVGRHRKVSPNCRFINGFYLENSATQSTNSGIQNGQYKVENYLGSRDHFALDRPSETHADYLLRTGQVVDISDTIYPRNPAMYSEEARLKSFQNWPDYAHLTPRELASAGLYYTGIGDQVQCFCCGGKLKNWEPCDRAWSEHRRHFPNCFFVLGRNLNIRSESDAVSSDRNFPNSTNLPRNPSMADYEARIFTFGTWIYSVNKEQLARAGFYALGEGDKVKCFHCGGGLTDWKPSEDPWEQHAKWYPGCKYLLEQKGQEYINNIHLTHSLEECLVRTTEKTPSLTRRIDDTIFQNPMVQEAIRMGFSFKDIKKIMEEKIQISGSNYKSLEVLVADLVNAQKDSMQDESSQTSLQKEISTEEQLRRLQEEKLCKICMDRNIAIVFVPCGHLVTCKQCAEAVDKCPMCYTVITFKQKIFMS

SMILES	z-score [1]	z-score [2]	z-score [3]	composite z-score [4]	z-score [5]	z-score [6]	z-score [7]	z-score [8]	z-score [9]	composite z-score [10]
COC(=O)[C@]1(Cc2ccccc2CN=[N+]=[N-])N=C(c2ccc(OCCCO)cc2)O[C@@H]1c1ccccc1N=[N+]=[N-]	-2	1.09 (inactive)	-4.02 (inactive)	-0.123 (inactive)	1.06 (inactive)	1.77 (inactive)	1.74 (inactive)	0.918 (inactive)	-6.89	-0.188
C=C(C)C1CN([C@H](CO)c2ccccc2)C(=O)/C1=C\c1ccccc1 (stereo not given in full)	-0.607	-5.73 (inactive)	0.44 (inactive)	-2.88 (inactive)	-0.234 (inactive)	0.119 (inactive)	0.408 (inactive)	-0.719 (inactive)	0.064	0.126
CC(C)[Si](C#Cc1ccccc1)(O[C@H](c1ccccc1)c1cn(Cc2ccccc2)nn1)C(C)C	-0.001	-16.7 (active)	0.141 (inactive)	-1.03 (inactive)	-0.571 (inactive)	-0.282 (inactive)	1.67 (inactive)	0.79 (inactive)	0.253	-0.516
Cc1ccc(N2C(=O)c3ccccc3[C@@H](C(=O)NCCN3CCOCC3)[C@@H]2c2ccc(CO)cc2)nc1	0.925	0.473 (inactive)	0.544 (inactive)	0.434 (inactive)	-0.618 (inactive)	0.537 (inactive)	0.193 (inactive)	0.663 (inactive)	0.547	0.0095
Cc1ccc(S[C@]2(C(=O)NCC(C)C)CC(=O)N(C(C)C)[C@@H]2c2ccc(CO)cc2I)cc1	-0.16	-2.09 (inactive)	-1.52 (inactive)	-0.332 (inactive)	-0.288 (inactive)	-0.91 (inactive)	0.485 (inactive)	-0.117 (inactive)	-1.8	-0.128
CCCCCCc1nc(Cc2cc(OC)c(OC)c(OC)c2)c(C)c2c1[Si](C(C)C)(C(C)C)OC2	-0.422	-0.944 (inactive)	0.328 (inactive)	-3.29 (inactive)	0.055 (inactive)	-0.599 (inactive)	1.4 (inactive)	0.707 (inactive)	0.556	0.146
COCCOC(=O)N1C(=O)[C@@]2(c3cc(C#CCNC(N)=O)ccc31)[C@H](C(=O)N1CCN(c3ncccn3)CC1)[C@H]1C(=O)O[C@H](c3ccccc3)[C@H](c3ccccc3)N1[C@@H]2c1ccc(O)cc1	-0.203	-0.171 (inactive)	0.0034 (inactive)	0.386 (inactive)	1.13 (inactive)	-0.34 (inactive)	0.589 (inactive)	1.15 (inactive)	0.436	-0.0129
C=CCOC(=O)[C@@H]1[C@H]2C(=O)O[C@H](c3ccccc3)[C@H](c3ccccc3)N2[C@H](c2ccc(OCCOC(=O)[C@H]3C[C@H]4C(=O)N[C@@H](CCCCN(C)C)C(=O)N4[C@H]3c3cccc(OCCO)c3)cc2)[C@@]12C(=O)Nc1ccccc12	0.594	0.756 (inactive)	0.75 (inactive)	0.0193 (inactive)	-0.475 (inactive)	0.237 (inactive)	0.292 (inactive)	0.352 (inactive)	0.835	-0.0102
COC(=O)C1=CC(CCCO)=CC(c2ccc(CN3CCCC3)cc2)N(C)C=C1C(=O)OC (stereo not given)	0.407	0.0335 (inactive)	-0.381 (inactive)	-1.58 (inactive)	0.543 (inactive)	0.326 (inactive)	0.98 (inactive)	1.32 (inactive)	0.154	-0.153
COC(=O)C1(CC(C)C)C=C2C(=C(C)C(=O)C2C)CN1 (stereo not given)	-1.23	1.84 (inactive)	-1.78 (inactive)	-1.11 (inactive)	0.715 (inactive)	0.386 (inactive)	-0.43 (inactive)	-0.078 (inactive)	-1.8	0.0408
Cc1cccc([C@H]2C[C@H]3C(Br)=C[C@@]2(CO)C(=O)[C@]32CO2)c1	0.888	-5.63 (inactive)	-0.398 (inactive)	-0.287 (inactive)	0.343 (inactive)	-0.169 (inactive)	0.258 (inactive)	0.294 (inactive)	0.214	0.273
CCOC(=O)C=C1C[C@@H](c2cccc([N+](=O)[O-])c2)O[C@@H](c2cccc([N+](=O)[O-])c2)O1	0.151	2.03 (inactive)	0.226 (inactive)	0.917 (inactive)	0.285 (inactive)	1.79 (inactive)	-0.402 (inactive)	0.335 (inactive)	-0.969	0.127
[N-]=[N+]=NCc1ccccc1C[C@]1(C(=O)N2CCCCC2)COC(c2ccc(OCCCO)cc2)=N1	0.894	-0.749 (inactive)	-0.0967 (inactive)	-0.0119 (inactive)	0.0405 (inactive)	2.36 (inactive)	1.4 (inactive)	0.815 (inactive)	0.791	-0.0604
CC(C)[Si]1(C(C)C)OCc2cc(-c3ccc(-c4ccc(Cl)c(Cl)c4)o3)nc(-c3ccc(Oc4ccccc4)cc3)c21	-0.213	-3.1 (inactive)	-0.0996 (inactive)	0.936 (inactive)	0.574 (inactive)	1.95 (inactive)	0.223 (inactive)	-0.262 (inactive)	-0.133	0.114
C=C(CCCC)/C(=C/C[C@@H](OC(C)=O)c1ccc(OCCO)cc1)c1cc(C(=O)OC)ccc1OC	0.353	-0.107 (inactive)	-1.36 (inactive)	-2.64 (inactive)	0.862 (inactive)	-0.319 (inactive)	0.173 (inactive)	0.107 (inactive)	-0.808	-0.0274
O=C1OCCC/C=C\[C@H]2OC34C=CCN(Cc5ccccc5)C(=O)[C@H]3N(CCO)C(=O)[C@@H]4C12 (stereo not given in full)	-0.122	-0.662 (inactive)	0.99 (inactive)	-0.0771 (inactive)	-0.152 (inactive)	-0.23 (inactive)	1.68 (inactive)	1.89 (inactive)	0.936	0.0015
Cc1ccc(S[C@]2(C(=O)NC3CC3)CC(=O)N(C3Cc4ccccc4C3)[C@@H]2c2ccc(CO)cc2I)cc1	-0.386	-4.29 (inactive)	-2.54 (inactive)	0.282 (inactive)	0.0493 (inactive)	0.283 (inactive)	0.112 (inactive)	-0.266 (inactive)	-1.24	-0.174
C=C(CCCC)C(=O)CC[C@H](OC(=O)c1ccccc1-c1ccccc1C(=O)O)c1cccc(OCCO)c1	-1.01	-1.21 (inactive)	-0.821 (inactive)	-0.347 (inactive)	1.09 (inactive)	0.0742 (inactive)	-0.778 (inactive)	-0.689 (inactive)	-0.432	-0.138
CC(C)(C)OC(=O)N1[C@@H](C=C(Br)Br)COC1(C)C	0.373	-4.13 (inactive)	0.0757 (inactive)	-1.74 (inactive)	-0.677 (inactive)	-1.65 (inactive)	0.559 (inactive)	0.6 (inactive)	-0.673	0.0335
COCCCNC(=O)[C@]1(Cc2ccccc2CN=[N+]=[N-])N=C(c2ccc(OCCCO)cc2)O[C@@H]1c1ccccc1N=[N+]=[N-]	-1.99	0.234 (inactive)	-4.37 (inactive)	0.553 (inactive)	1.24 (inactive)	0.995 (inactive)	0.703 (inactive)	0.692 (inactive)	-3.63	0.43
COC(=O)[C@@]1(Cc2ccccc2)[C@H]2c3cc(C(=O)N(C)C)n(Cc4nc5ccccc5[nH]4)c3C[C@H]2CN1C(=O)c1ccccc1	1.17	-0.541 (inactive)	-0.204 (inactive)	-0.862 (inactive)	0.92 (inactive)	-0.706 (inactive)	1.04 (inactive)	0.0023 (inactive)	-0.139	0.0747
COC(=O)C(CC#Cc1ccc2c(c1)[C@]1(C(=O)N2)[C@H](C(N)=O)[C@H]2C(=O)O[C@H](c3ccccc3)[C@H](c3ccccc3)N2[C@@H]1c1ccccc1OCCO)C(=O)OC	-2.07	0.289 (inactive)	-9.27 (active)	1.53 (inactive)	2.35 (inactive)	2.62 (inactive)	0.0025 (inactive)	0.957 (inactive)	-7.44	0.0289
COc1ccc(C(O)C2C=CC3C(=O)N(c4ccccc4)C(=O)C3N2Nc2ccccc2F)c2ccccc12 (stereo not given)	-1.83	-1.71 (inactive)	-0.042 (inactive)	-0.588 (inactive)	1.15 (inactive)	-0.0824 (inactive)	-0.203 (inactive)	-0.617 (inactive)	0.0565	0.253
COC(=O)[C@H]1N=C(c2ccc(OCCCO)cc2)O[C@H]1c1ccccc1N=[N+]=[N-]	0.249	-3.93 (inactive)	-0.971 (inactive)	0.556 (inactive)	1.43 (inactive)	0.682 (inactive)	0.584 (inactive)	-0.711 (inactive)	0.464	-0.141
C=CC[C@@]1(C(=O)NCCCOC)N=C(c2ccc(OCCCO)cc2)O[C@@H]1c1ccccc1CN=[N+]=[N-]	0.891	-0.574 (inactive)	0.961 (inactive)	0.346 (inactive)	-0.248 (inactive)	-0.343 (inactive)	0.914 (inactive)	0.831 (inactive)	0.803	0.289
